Measured values reported in PubChem BioAssay (Tox21).
Several values for one entry are separate records, joined by “and”; a condition that tells them apart may be missing. Equal values may be shown once. Results filed as inconclusive are left out. The source holds several records for some structures; these can differ, active in one and inactive in another. Activity calls are given as the source filed them. Calls follow the shape of the dose curve; as a rule, active = well fitted curve in the direction sought with a large enough effect in the repeat runs; inconclusive = weak or mixed curves; inactive = no such curve, though single readings can be large; an effect the other way counts as inactive or inconclusive.

How the values were obtained:
[1] = A CellTox Green Cytotoxicity Assay to monitor cytotoxicity in HEK293 cells - 40 hour (AID 1224871); also: nearly all actives have a fitted effect of over 45% in size
Method in brief: (§1)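 Each value comes from one timepoint of a single continuous run in which HEK293 cells with CellTox Green were exposed to compound for up to 40 h at 37 C, dye fluorescence rising with cell death.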

[2] = qHTS RealTime-Glo MT Cell Viability Assay in HEK293 cells - 16 hour (AID 1224872); also: nearly all actives have a fitted effect of over 50% in size
Method in brief: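 Homogeneous bioluminescent viability format in HEK293 cells (600 cells/well). Following 5 h at 37 C/5% CO2, 23 nL compound was pintooled; the signal was measured repeatedly during 40 h incubation.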

[3] = qHTS RealTime-Glo MT Cell Viability Assay in HepG2 cells - 8 hour (AID 1224873); also: nearly all actives have a fitted effect of over 55% in size
Method in brief: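 Real-time viability: cells seeded at 600 per well together with NanoLuc and cell-permeant prosubstrate, compounds added after 5 h incubation. Luminescence tracked at 0, 8, 16, 24, 32 and 40 h of exposure.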

[4] = qHTS RealTime-Glo MT Cell Viability Assay in HEK293 cells - 40 hour (AID 1224874); settings: RealTime-Glo luminescence; max response: stronger effect = lower value; also: nearly all actives have a fitted effect of over 50% in size
Method in brief: (§2)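 qHTS format; HEK293 cells with NanoLuc/prosubstrate reagent, 37 C/5% CO2 for 5 h pre-dosing; compounds 23 nL in DMSO; luminescence at each time point reflects viable cells.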

[5] = A CellTox Green Cytotoxicity Assay to monitor cytotoxicity in HEK293 cells - 24 hour (AID 1224875); also: nearly all actives have a fitted effect of over 45% in size
Method in brief: as §1

[6] = A CellTox Green Cytotoxicity Assay to monitor cytotoxicity in HepG2 cells - 16 hour (AID 1224876); also: nearly all actives have a fitted effect of over 45% in size
Method in brief: (§3)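 Continuous culture of HepG2 cells with a membrane-impermeant DNA dye; rising fluorescence marks dead cells. Compound exposure lasted up to 40 h at 37 C, with reads every 8 h from 0 h.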

[7] = qHTS RealTime-Glo MT Cell Viability Assay in HepG2 cells - 32 hour (AID 1224877); also: nearly all actives have a fitted effect of over 55% in size
Method in brief: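 Cell number in HepG2 cultures estimated from NanoLuc luminescence generated by metabolic reduction of a prosubstrate by living cells. The homogeneous, nonlytic format allowed repeated reads at 0, 8, 16, 24, 32 and 40 h of compound exposure.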

[8] = A CellTox Green Cytotoxicity Assay to monitor cytotoxicity in HepG2 cells - 24 hour (AID 1224878); also: nearly all actives have a fitted effect of over 45% in size
Method in brief: as §3

[9] = A CellTox Green Cytotoxicity Assay to monitor cytotoxicity in HepG2 cells - 40 hour (AID 1224879); also: nearly all actives have a fitted effect of over 40% in size
Method in brief: as §3

[10] = qHTS RealTime-Glo MT Cell Viability Assay in HEK293 cells - 0 hour (AID 1224880); also: nearly all actives have a fitted effect of over 45% in size
Method in brief: as §2
% is scaled to controls: 0 for no effect and ±100 for the full control effect; potency is read from the fitted curve at half-maximal effect.

CCCCCCCCCCCCCCCCCC[N+](C)(C)Cc1ccccc1
inactive: Potency [10]
active: Potency [1] 19.7 µM | Potency [2] 17.5 µM | Potency [3] 49.5 µM | Potency [4] 1.75 µM | Potency [5] 24.8 µM | Potency [6] 44.1 µM | Potency [7] 35 µM | Potency [8] 24.8 µM | Potency [9] 19.7 µM

O=C(O)c1c(Cl)cccc1Cl
inactive: Potency [1] | Potency [2] | Potency [3] | max response [4] 1.14% | Potency [5] | Potency [6] | Potency [7] | Potency [8] | Potency [9] | Potency [10]

C[C@]12CCC(=O)C=C1CC[C@@H]1[C@@H]2[C@@H](O)C[C@@]2(C)[C@H]1CC[C@]2(O)C(=O)COC(=O)CCC(=O)O
active: Potency [10] 10.7 µM
inactive: Potency [1] | Potency [2] | Potency [3] | max response [4] -8.8% | Potency [5] | Potency [6] | Potency [7] | Potency [8] | Potency [9]

CCc1cc(Cc2cc(CC)c(N)c(CC)c2)cc(CC)c1N
inactive: Potency [1] | Potency [3] | Potency [5] | Potency [6] | Potency [7] | Potency [8]
active: Potency [2] 24.5 µM | Potency [4] 27.5 µM

CSc1ccc(/C=C2/C(C)=C(CC(=O)O)c3cc(F)ccc32)cc1
inactive: Potency [1] | Potency [2] | Potency [3] | max response [4] 9.83% | Potency [5] | Potency [6] | Potency [7] | Potency [8] | Potency [9]

CCCCCCCCCCCC[N+](C)(C)CCCCCCCCCCCC
inactive: Potency [10]
active: Potency [1] 17.4 µM | Potency [2] 11 µM | Potency [3] 12.3 µM | Potency [4] 3.89 µM | Potency [5] 15.5 µM | Potency [6] 9.77 µM | Potency [7] 7.76 µM | Potency [8] 7.76 µM | Potency [9] 7.76 µM

CC(C)c1ccc2c(c1)CC[C@H]1[C@](C)(CN)CCC[C@]21C
active: Potency [1] 19.5 µM | Potency [2] 13.8 µM | Potency [3] 34.7 µM | Potency [4] 11 µM | Potency [5] 19.5 µM | Potency [6] 19.5 µM | Potency [7] 11 µM | Potency [8] 13.8 µM

Nc1ccc2cc(S(=O)(=O)O)cc(O)c2c1N=Nc1ccccc1C(F)(F)F
inactive: Potency [1] | Potency [2] | Potency [3] | max response [4] 0.853% | Potency [5] | Potency [6] | Potency [7] | Potency [8] | Potency [9]

CCCC/C=C/CCCCO
inactive: Potency [1] | Potency [2] | Potency [3] | max response [4] 5.87% | Potency [5] | Potency [6] | Potency [7] | Potency [8] | Potency [9] | Potency [10]

CCCCCCCCNC(C)C(O)c1ccc(SC(C)C)cc1 (configuration not stated)
active: Potency [1] 16.9 µM | Potency [2] 10.7 µM | Potency [3] 21.3 µM | Potency [4] 8.49 µM | Potency [5] 16.9 µM | Potency [6] 16.9 µM | Potency [7] 13.4 µM | Potency [8] 16.9 µM

ON=C1CCCC1
active: Potency [2] 22.6 µM | Potency [4] 22.6 µM
inactive: Potency [1] | Potency [3] | Potency [5] | Potency [6] | Potency [7] | Potency [8] | Potency [9] | Potency [10]

CCCCCCCCOC(=O)c1ccc(O)cc1
inactive: Potency [3] | Potency [7]
active: Potency [1] 38.8 µM and 49 µM | Potency [2] 27.4 µM | Potency [4] 27.4 µM | Potency [5] 43.5 µM and 43.6 µM
inactive and 49 µM (active): Potency [9]
inactive and 43.6 µM (active): Potency [6] | Potency [8]

C[C@@H](NCCCc1cccc(C(F)(F)F)c1)c1cccc2ccccc12
active: Potency [1] 23.9 µM | Potency [2] 23.9 µM | Potency [3] 23.9 µM | Potency [4] 23.9 µM | Potency [5] 23.9 µM | Potency [6] 19 µM | Potency [7] 16.9 µM | Potency [8] 16.9 µM | Potency [9] 15.1 µM

C1CCCC1
inactive: Potency [1] | Potency [2] | Potency [3] | max response [4] -2.57% | Potency [5] | Potency [6] | Potency [7] | Potency [8] | Potency [9] | Potency [10]

NNC(=O)c1cccc(C(=O)NN)c1
inactive: Potency [1] | Potency [2] | Potency [3] | max response [4] -2.8% | Potency [5] | Potency [6] | Potency [7] | Potency [8] | Potency [9] | Potency [10]

COc1cc(-c2ccc(N=C=O)c(OC)c2)ccc1N=C=O
inactive: Potency [1] | Potency [2] | Potency [3] | max response [4] -10% | Potency [5] | Potency [6] | Potency [7] | Potency [8] | Potency [9] | Potency [10]

CC(=O)SC[C@@H](Cc1ccccc1)C(=O)NCC(=O)OCc1ccccc1
inactive: Potency [1] | Potency [2] | Potency [3] | max response [4] 0.0146% | Potency [5] | Potency [6] | Potency [7] | Potency [8]

CN(C)[C@@H]1C(=O)C(C(N)=O)=C(O)[C@@]2(O)C(=O)C3=C(O)c4c(O)ccc(Cl)c4[C@@H](O)[C@H]3C[C@@H]12
inactive: Potency [1] | Potency [2] | Potency [3] | max response [4] -2.42% | Potency [5] | Potency [6] | Potency [7] | Potency [8] | Potency [9]
